Eleven compounds from PubChem BioAssay (NCATS) can be followed below.

Results filed as inconclusive are left out. Unmarked numbers belong to inactive results. Active and inactive are the calls of the source. Unless noted, calls follow the shape of the dose curve; as a rule, active = well fitted curve in the direction sought with a large enough effect; inconclusive = small, poorly fitted or top-dose-only effect, or another doubt; inactive = no such curve, though single readings can be large; an effect the other way counts as inactive or inconclusive.

The nature of test [1]: qHTS to identify inhibitors of the type 1 interferon - major histocompatibility complex class I in skeletal muscle: primary screen against the NCATS Pharmaceutical Collection (AID 1347407). Also: % is scaled to controls: 0 for no effect and ±100 for the full control effect. To be noted: human skeletal muscle cells, IFN-b-induced MHC-I HiBiT luminescence, 24 h; series mostly up to 45.9 µM. An outline of the steps: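 Immortalized human myoblasts (C25cl48) with HiBiT knocked into endogenous HLA-B*08:01 were stimulated with 4.0 ng/ml IFN-beta and treated with compounds ([…] top 46 uM) for 24 hrs at 37 C. HiBiT lytic luminescence read.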
For orientation: qHTS replaces the single test concentration by a dilution series.

Test [2] has as its target Protein phosphatase 1D (Homo sapiens) (UniProt O15297). The experiment in a line: RapidFire Mass Spectrometry qHTS Assay for Modulators of WT P53-Induced Phosphatase 1 (WIP1) (AID 1347424).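 Also: amount of dephosphorylated VEPPL-S-QETFS peptide product formed by WIP1; plate controls were DMSO wells for no effect and GSK830371 inhibitor control at 10 µM for full effect.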 To be noted: WIP1 dephosphorylation of phosphopeptide, RapidFire MS; series mostly up to 63 µM. In outline: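 10 nM WIP1 preincubated with compounds 1 hr at room temperature in pH 7.5 Tris buffer with 30 mM MgCl2, 1 mM TCEP; 2 uM VEPPL-pS-QETFS phosphopeptide for 5 min, formic acid quench; dephosphorylated product quantified by RapidFire MS against labelled standard.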

Test [3] has the same target. The experiment in a line: Rhodamine-PBP qHTS Assay for Modulators of WT P53-Induced Phosphatase 1 (WIP1) (AID 1347425). Also: % of control where 0% means no effect. To be noted: recombinant WIP1, Rhodamine-PBP phosphate fluorescence, real-time; series mostly up to 57.5 µM. In outline: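 5 nM WIP1 + 10 uM Rh-PBP, 50 mM Tris pH 7.5, 30 mM MgCl2, 1 mM TCEP, 0.1 mM EGTA, BSA; cpds pinned, 1 hr RT; + 10 uM phosphopeptide; fluorescence 1-min reads x 11 min; delta = f1 - f0.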

Test [4] can be described thus: Primary qHTS for inhibitors of La Crosse Virus (LACV) - induced cell death in SH-SY5Y cells (AID 1508616).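 Also: top concentration of the series differs between compounds; 0% = infected DMSO wells and 100% = uninfected DMSO wells; higher means more rescue of cells from virus-induced death.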 To be noted: SH-SY5Y LACV cytopathicity rescue, ATP luminescence, 6 d; series mostly up to 4.29 µM. An outline of the steps:
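Readout was luminescence from ATPLite 1step added after a 6-day LACV infection (0.01 MOI) of SH-SY5Y cells that had received pin-transferred compound 24 hr after seeding.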

A short description of test [5]: Primary qHTS for small molecule stabilizers of the endoplasmic reticulum resident proteome: Secreted ER Calcium Modulated Protein (SERCaMP) assay (AID 1508630). Also: % is scaled to controls: 0 for no effect and ±100 for the full control effect. To be noted: SH-SY5Y GLuc-SERCaMP (Gaussia luciferase released on ER calcium loss) secretion, thapsigargin, luminescence; series mostly up to 38.4 µM. In outline: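 GLuc-SERCaMP-expressing SH-SY5Y cells, pretreated 16 h with compound, are challenged with thapsigargin to empty ER calcium stores; after 4 h, coelenterazine is added directly to the medium and luminescence is imaged.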

Test [6] addresses Cytochrome P450 2D6 (Homo sapiens) (UniProt P10635). As to the kind of experiment: Cytochrome P450 family 2 subfamily D member 6 (CYP2D6) small molecule antagonists: luciferase biochemical (cell-free) qHTS assay (AID 1645840; active = well fitted curve in the direction sought with a large enough effect in the repeat runs; an effect the other way counts as inactive or inconclusive; also: % is scaled to controls: 0 for no effect and ±100 for the full control effect; nearly all actives have a fitted effect of over 55% in size). To be noted: P450-Glo CYP2D6 enzyme, luciferin luminescence, 1 h; series mostly up to 57.4 µM. In outline: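 P450-Glo luminescent screen: recombinant CYP2D6 enzyme–proluciferin substrate mix preincubated with compound 10 min at room temperature, then NADPH regeneration added for 1 h at room temperature. Detection reagent added for 20 min; luciferin light read as relative luminescence units.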

The target in test [7] is Cytochrome P450 2C9 (Homo sapiens) (UniProt P11712). The experiment in a line: Cytochrome P450 family 2 subfamily C member 9 (CYP2C9) small molecule antagonists: luciferase biochemical (cell-free) qHTS assay (AID 1645842; active = well fitted curve in the direction sought with a large enough effect in the repeat runs; an effect the other way counts as inactive or inconclusive; also: nearly all actives have a fitted effect of over 55% in size; also: potency is read from the fitted curve at half-maximal effect; as to activity change, negative = inhibition: % is scaled to controls: 0 for no effect and ±100 for the full control effect). To be noted: P450-Glo CYP2C9 enzyme assay, luciferin luminescence; series mostly up to 57.4 µM. In outline: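 Luminescence, after 20 min with luciferin detection reagent, reflected CYP2C9 turnover during a 1 h NADPH-driven reaction at 37C. Enzyme-substrate mix contained 0.4% bovine serum albumin and was preincubated with compound 10 min at room temperature.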

Test [8] in a line: Primary qHTS for inhibitors of nuclear receptor binding SET domain protein 2 (NSD2) in an isogenic RCH-ACV NSD2 p.E1099K mutant (9B) (AID 1645876). Also: nearly all actives have a fitted effect of over 70% in size. To be noted: RCH-ACV NSD2 E1099K (9B) viability, CellTiter-Glo, 72 h; series mostly up to 44.9 µM.
Test [9] is described as follows: Primary qHTS for inhibitors of nuclear receptor binding SET domain protein 2 (NSD2) in an RCH-ACV wild type WT cells (2C) (AID 1645877). Also: nearly all actives have a fitted effect of over 70% in size. To be noted: RCH-ACV (leukaemia line) NSD2 WT (2C) viability, CellTiter-Glo, 72 h; series mostly up to 44.9 µM.
Test [10] has as its target Calcium and integrin-binding protein 1 (Homo sapiens) (UniProt Q99828). The experiment in a line: Primary qHTS for Identification of Calcium Integrin Binding Protein 1 (CIB1) Competitor (AID 1508620).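 Also: GST tagged CIB1 binding a fluorescein labelled alphaIIb integrin peptide tracer; top concentration of the series differs between compounds; % is scaled to controls: 0 for no effect and ±100 for the full control effect.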 To be noted: CIB1-GST / FITC-alphaIIb peptide fluorescence polarization; series mostly up to 114 µM. An outline of the steps:
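Fluorescence polarization competition: GST-tagged CIB1 (1 uM final) preincubated with compound 15 min at room temperature, then FITC-labelled alphaIIb peptide (100 nM final) added. After 15 min at room temperature, polarization read at Ex 480/Em 540.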

Test [11] is described as follows: A High-Content qHTS Against Drug Library for the Identification of Small Molecules that Inhibit DYT1 Early Onset Primary Dystonia-Associated Cell Pathology (AID 1645839; calls by dose curve). To be noted: HEK293 Flp-In EGFP-delE TorsinA, punctate imaging, 48 h; series mostly up to 46.1 µM. An outline of the steps:
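Flp-In T-REx 293 cells with tetracycline-inducible EGFP-delE hTOR1A (WT EGFP-hTOR1A as reference), 800 cells/well; compound added with tetracycline, 48 h at 37 C. Fixed, permeabilized cells imaged; %pathology (punctate TorsinA) primary, cell count counterscreen.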

Cytochrome P450 2D6 (Homo sapiens), sequence (P10635 whole entry, looked up): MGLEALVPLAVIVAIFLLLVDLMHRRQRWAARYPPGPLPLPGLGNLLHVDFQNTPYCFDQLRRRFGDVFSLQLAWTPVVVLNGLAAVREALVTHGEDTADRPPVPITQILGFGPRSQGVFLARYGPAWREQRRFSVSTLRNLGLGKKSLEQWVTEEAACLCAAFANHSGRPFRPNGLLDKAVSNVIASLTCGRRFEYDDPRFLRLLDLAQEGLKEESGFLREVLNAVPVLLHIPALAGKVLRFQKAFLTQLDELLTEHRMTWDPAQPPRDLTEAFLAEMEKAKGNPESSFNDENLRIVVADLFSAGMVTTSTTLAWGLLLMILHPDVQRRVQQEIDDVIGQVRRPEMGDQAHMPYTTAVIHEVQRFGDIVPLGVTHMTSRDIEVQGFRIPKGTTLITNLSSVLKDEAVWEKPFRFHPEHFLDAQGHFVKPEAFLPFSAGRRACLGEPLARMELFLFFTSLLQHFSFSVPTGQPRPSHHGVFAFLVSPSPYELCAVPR
Calcium and integrin-binding protein 1 (Homo sapiens), sequence (Q99828 whole entry, looked up): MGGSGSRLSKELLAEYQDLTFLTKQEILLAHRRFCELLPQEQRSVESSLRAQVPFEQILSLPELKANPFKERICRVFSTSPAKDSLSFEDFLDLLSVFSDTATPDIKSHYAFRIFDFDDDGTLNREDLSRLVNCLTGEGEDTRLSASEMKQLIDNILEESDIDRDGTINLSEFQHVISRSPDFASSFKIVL
Cytochrome P450 2C9 (Homo sapiens), sequence (P11712 whole entry, looked up): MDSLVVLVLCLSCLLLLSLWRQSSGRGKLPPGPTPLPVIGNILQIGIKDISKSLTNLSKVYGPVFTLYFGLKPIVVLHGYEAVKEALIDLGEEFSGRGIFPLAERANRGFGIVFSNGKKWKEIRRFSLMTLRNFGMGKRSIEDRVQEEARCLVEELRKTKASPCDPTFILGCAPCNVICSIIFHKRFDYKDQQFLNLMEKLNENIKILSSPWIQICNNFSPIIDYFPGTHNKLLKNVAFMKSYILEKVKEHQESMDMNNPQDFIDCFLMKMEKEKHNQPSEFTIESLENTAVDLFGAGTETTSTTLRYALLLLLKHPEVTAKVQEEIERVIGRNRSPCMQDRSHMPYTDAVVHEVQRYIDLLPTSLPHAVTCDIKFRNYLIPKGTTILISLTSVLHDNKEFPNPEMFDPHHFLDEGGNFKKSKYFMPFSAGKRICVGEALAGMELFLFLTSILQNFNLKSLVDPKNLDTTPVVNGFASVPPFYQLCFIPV
Protein phosphatase 1D (Homo sapiens), sequence (O15297 whole entry, looked up): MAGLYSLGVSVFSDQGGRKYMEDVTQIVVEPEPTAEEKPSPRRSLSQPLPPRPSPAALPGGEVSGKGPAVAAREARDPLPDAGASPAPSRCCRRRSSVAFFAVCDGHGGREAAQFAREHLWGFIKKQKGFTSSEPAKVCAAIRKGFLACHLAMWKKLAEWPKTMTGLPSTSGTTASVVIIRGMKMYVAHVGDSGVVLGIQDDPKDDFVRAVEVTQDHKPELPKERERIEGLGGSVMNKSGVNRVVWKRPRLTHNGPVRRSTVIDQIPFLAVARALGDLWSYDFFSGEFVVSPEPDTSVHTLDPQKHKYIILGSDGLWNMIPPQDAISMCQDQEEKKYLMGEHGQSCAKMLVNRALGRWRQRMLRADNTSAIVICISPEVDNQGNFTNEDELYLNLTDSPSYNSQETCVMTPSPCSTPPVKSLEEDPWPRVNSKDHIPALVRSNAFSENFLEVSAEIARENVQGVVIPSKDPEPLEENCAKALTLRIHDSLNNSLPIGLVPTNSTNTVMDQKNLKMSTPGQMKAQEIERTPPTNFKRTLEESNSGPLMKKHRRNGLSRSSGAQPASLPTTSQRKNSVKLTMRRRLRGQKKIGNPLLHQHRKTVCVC

With `CC(=O)Nc1ccc(OCCOCCOc2ccc(NC(C)=O)cc2)cc1`, the call in test [1], in test [2], in test [3], in test [4] and in [5] was inactive. The Potency entry in test [6], in [8] and in test [9] was “inactive” in each case. Also, the Potency in test [7] is 3470 nM (active).
Consider `CCCCC1(COC(=O)CCC(=O)O)C(=O)N(c2ccccc2)N(c2ccccc2)C1=O`, for which the outcome in test [2], in test [3], in test [4], in [10] and in test [5] was inactive. For the same compound, the Potency result in test [11], in test [8] and in test [9] was “inactive” throughout.
Consider `Cn1c(=O)c2c(ncn2CCO)n(C)c1=O`, for which the compound was called inactive in [1], in test [3], in test [4], in [10] and in test [5]. Also, the Potency entry in test [11], in test [6], in [7] and in test [8] was “inactive” in each case.
Take `COc1nccnc1NS(=O)(=O)c1ccc(N)cc1`: the compound was called inactive in test [1], in test [2], in test [3] and in [4]. Besides, the Potency result in [11], in [6], in [7], in [8] and in test [9] was “inactive” in each case.
Turning to `O=C1c2ccccc2C(=O)C1c1ccc(Br)cc1`, the result in test [1], in test [4] and in [5] was inactive. Also, the Potency entry in [11], in [6], in test [8] and in test [9] was “inactive” throughout. Also, the Potency in test [7] is 2190 nM (active).
Regarding `Cc1c(NC(C)C)c(=O)n(-c2ccccc2)n1C`, the call in test [1], in test [2], in [3] and in [4] was inactive. For the same compound, the Potency result in [11], in test [7], in [8] and in test [9] was “inactive” throughout.
Consider `CC(C)NC[C@@H](O)COc1ccc(CC(N)=O)cc1`, for which the call in [1], in test [2], in [3] and in [4] was inactive. Moreover, the Potency entry in [11], in test [8] and in test [9] was “inactive” in each case.
Take `CC(=O)Oc1cccc(O)c1`: the call in [1], in [2], in [3] and in test [4] was inactive. Further, the Potency result in test [11], in test [6], in test [7], in test [8] and in [9] was “inactive” throughout.
Consider `O=C(O)C(S)C(S)C(=O)O` (stereo not given), for which the call in test [1], in test [2], in test [3] and in [4] was inactive. Besides, the Potency result in test [11], in [6], in test [7], in test [8] and in test [9] was “inactive” each time.
With `c1ccc2[nH]ccc2c1`, the outcome in test [2], in [3], in test [4] and in test [10] was inactive. Moreover, the Potency result in [11], in test [6], in [7], in test [8] and in test [9] was “inactive” in each case.
For the compound `N[C@@H](Cc1ccc(O)cc1)C(=O)O`, the activity change, negative = inhibition in [1] was -1.9% [at 9.18 µM]; in test [2], 3.61% [at 12.6 µM]; in test [3], 8.22% [at 11.5 µM]. The activity change in [4] is 20.5% [at 0.858 µM]. In [11], the % pathology change, negative = correction was -10.7% [at 9.22 µM].
